Pin1 inh: inhibitors of human Pin1; Q13526; Pin1 FP peptide displacement, HiFluor488, 10 min; Potency, µM (series often up to 115 µM), without a hit: at the top dose activity, negative = inhibition, hits mostly inhibitors; hit rate 0.009% among 390,000; active = well fitted inhibition curve with a large enough effect in the polarisation, with a control signal flat, not every such curve was filed as active; inconclusive = small, poorly fitted or top-dose-only effect, or effect the other way, or a change in a side signal; inactive = no such curve, though single readings can be large or run the other way; the % refers to the polarisation; note: potency is the fitted concentration of half-maximal effect; % is set by controls: 0 for no effect and ±100 for the full control effect
Target sequence (Q13526 whole entry, looked up): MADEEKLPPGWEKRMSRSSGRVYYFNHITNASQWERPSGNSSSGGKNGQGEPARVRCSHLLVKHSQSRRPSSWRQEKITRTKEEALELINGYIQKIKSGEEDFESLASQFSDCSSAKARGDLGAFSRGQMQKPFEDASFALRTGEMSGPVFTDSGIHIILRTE
TrxR1 substrate: rat thioredoxin reductase 1 substrate activity | O89049 | purified TrxR1 substrate turnover, NADPH consumption readout | Potency, µM (doses to about 114 µM), inactives show top-dose activity change, negative = substrate turnover | hit rate 0.01% among 390,000 | AID 588456; note: potency is the fitted concentration of half-maximal effect; % is set by controls: 0 for no effect and ±100 for the full control effect; nearly all actives have a fitted effect of over 50% in size
Target sequence (O89049 whole entry, looked up): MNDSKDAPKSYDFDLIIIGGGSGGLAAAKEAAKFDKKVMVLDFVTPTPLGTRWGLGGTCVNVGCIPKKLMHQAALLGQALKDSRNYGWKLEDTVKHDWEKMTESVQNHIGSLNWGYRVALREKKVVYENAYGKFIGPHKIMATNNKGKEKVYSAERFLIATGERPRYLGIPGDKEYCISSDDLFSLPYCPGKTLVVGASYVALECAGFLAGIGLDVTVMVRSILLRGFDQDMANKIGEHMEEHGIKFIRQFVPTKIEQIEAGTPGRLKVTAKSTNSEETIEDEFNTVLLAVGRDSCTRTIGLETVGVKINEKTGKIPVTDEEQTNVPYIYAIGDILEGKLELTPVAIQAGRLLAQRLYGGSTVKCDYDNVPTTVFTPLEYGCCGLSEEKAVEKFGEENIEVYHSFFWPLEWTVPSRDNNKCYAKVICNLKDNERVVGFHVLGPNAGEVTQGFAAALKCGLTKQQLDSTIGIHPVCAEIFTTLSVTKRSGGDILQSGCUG
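Rat TrxR1, dispensed at 90 nM, was prereduced with 400 uM NADPH (final) for 5 min at ~22 deg C, then incubated with compound 15 min before 400 uM selenite. A first-read NADPH fluorescence drop versus no-compound background flagged substrates.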
A-T KAP1 phos: potential ataxia-telangiectasia treatment. F2112 A-T fibroblasts, KAP-1 phosphorylation AlphaLISA; neocarzinostatin DNA damage 30 min before lysis. hit rate 0.19% among 320,000. Potency, µM (top dose mostly 57.5 µM), without a hit: at the top dose activation, actives largely listed as activators; note: potency is the fitted concentration of half-maximal effect; % of control where 0% means no effect; nearly all actives have a fitted effect of over 45% in size
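ATM-like activity read as KAP-1 phosphorylation via AlphaLISA donor/acceptor antibody pairs after lysis and 6 hr at 25C. Cells were ATM-null patient fibroblasts (F2112, hTERT), dosed 60 min, then exposed to the DSB inducer NCS for 30 min.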
N370S GC: N370S glucocerebrosidase modulation, Gaucher chaperone candidate. hit rate 0.092% among 330,000. N370S GC spleen homogenate, 4MU-glucoside fluorescence. Potency, µM (doses to about 59.4 µM), without a hit: at the highest dose activity change, negative = inhibition, most hits filed as inhibitors. AID 2101;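 note: potency is the fitted concentration of half-maximal effect; 0% = full enzyme activity and -100% = no enzyme basal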
pAkt inh: blocks phosphorylation of Akt. Neuro2A IGF-stimulated pAkt S473 HTRF, 20 min; stronger effect = lower value. activity change, % for hits at 50 µM. hit rate 0.32% among 360,000. AID 651550; in the data active = activity change below about -80%; inconclusive = mostly about -51% to -80%; note: % is set by controls: 0 for no effect and ±100 for the full control effect
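Neuro2A cells in DMEM with 0.5% FBS, overnight at 37 deg C, given compound at single 50 µM final, then IGF (6 nM final) for 20 min at 37 deg C. Lysed; phospho-Akt Ser473 by HTRF after 24 h, 665/615 ratio.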
TrxR1 inh: inhibitors of rat thioredoxin reductase 1. Potency, µM (highest dose often 114 µM), for the others: at the top dose activity change, negative = inhibition, usual class: inhibitors. O89049. hit rate 1% among 390,000. AID 588453. recombinant rTrxR1, NADPH fluorescence consumption, selenite substrate; note: potency is the fitted concentration of half-maximal effect; % is set by controls: 0 for no effect and ±100 for the full control effect; nearly all actives have a fitted effect of over 65% in size
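Rat TrxR1 (90 nM in the dispensed reagent) was pre-reduced with 400 uM NADPH for 5 min at room temperature, then incubated with compound for 15 min. After 400 uM selenite was added, NADPH fluorescence (Ex 340/Em 450 nm) was followed for 8 min.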
* hit, by the source's call; i = inactive; ? = inconclusive; nt = not tested or not shown; [ ] = remark or other dose. An excerpt weighted towards active compounds, which were near 1.4% of everything screened. Unless noted, calls come from the whole dose curve; as a rule, active = well fitted curve in the direction sought with a large enough effect; inconclusive = small, poorly fitted or top-dose-only effect, or another doubt; inactive = no such curve, though single readings can be large; an effect the other way counts as inactive or inconclusive.

SMILES	Pin1 inh	TrxR1 substrate	A-T KAP1 phos	N370S GC	pAkt inh	TrxR1 inh
CCc1cc(SC#N)cc(C)c1NC(=O)CCl	1%	20%[57.1 µM]	nt	10%	i	?
CCNC(=O)COc1ccc(/C=C2\COc3ccccc3C2=O)cc1OC	?	4%	25µM*	-18%	i	?
O=C(CSc1ncnc2sc3c(c12)CCCCC3)NCc1ccco1	?	3%	25%	?	i	?
O=C(Nc1cccc2nsnc12)c1ccc(-c2cccc(Cl)c2)o1	?	-8%	25%	14%	i	35µM*
CCC(C)(C)n1nnnc1C(c1cc2cccc(C)c2[nH]c1=O)N1CCCC1 (stereo not given)	8%	8%[57.1 µM]	-6%	-1%	i	?
Cc1cc(C)cc(OCC(=O)Nc2ccc(Cl)c(-c3nc4ncccc4o3)c2)c1	13%	3%	nt	nt	nt	12%
Cc1ccc(C)c(NC(=O)c2nnn(Cc3ccc(F)cc3Cl)c2N)c1	0%	-5%	nt	nt	nt	33%
CNc1ccc(/C=C2\C=Cc3ccccc32)cc1Br	nt	-4%	nt	nt	nt	-2%
COc1ccc(C2c3ccc(OCc4ccccc4)cc3Oc3ncn(CCN4CCOCC4)c(=N)c32)cc1OC (stereo not given)	-1%	nt	nt	nt	nt	nt
CC(C)CCNC(=O)c1cc2c(=O)n3ccccc3nc2s1	-2%	106%	11%	?	i	45µM*
O=C(Oc1ccc([N+](=O)[O-])cc1)c1cncc(Br)c1	0%	4%	-12%	-18%	i	18µM*
Cc1ccc(NS(=O)(=O)c2ccc3[nH]c(=O)[nH]c3c2)cc1C	-2%	nt	nt	nt	nt	nt
Cc1c(CNC(C)CCc2ccccc2)c(C(=O)O)c(C)n1Cc1ccc(F)cc1 (stereo not given)	-6%	2%	nt	nt	nt	10%
CN(CCOC(=O)c1cccc(Br)c1)C(C)(C)C	-15%	18%	8%	-7%	i	10%[2.29 µM]
CC(=O)Nc1ccc(S(=O)(=O)N2CCN(S(=O)(=O)c3c(F)cccc3F)CC2)cc1	34%	nt	nt	nt	nt	nt
O=C(CCN1CCN(c2ccc([N+](=O)[O-])cc2)CC1)c1ccc(Cl)cc1	3%	-9%	-26%	-12%	i	7.1µM*
Cc1cc(C)c(NC(=O)c2sc3nc(C)cc(C)c3c2NC(=O)c2ccccc2)c(C)c1	5%	4%[11.4 µM]	nt	nt	nt	10%
CCN1C(=O)[C@H]2[C@@H](c3ccc(-c4ccc(Cl)c(Cl)c4)cc3)N[C@@](CC(C)C)(C(=O)OC)[C@H]2C1=O	1%	17%[57.1 µM]	35µM*	-15%	i	31%
CC(=O)CC1OC(=O)C(Br)=C1NCc1ccccc1 (stereo not given)	-9%	3%	-5%	1%	i	14µM*
COc1cc2c(NC3CCN(C)CC3)nc(N3CCCN(C)CC3)nc2cc1OCCN(C)C	nt	106%	nt	nt	nt	-34%
CCc1ccccc1NC(=O)C1C(c2ccccc2)C1(Cl)Cl (stereo not given)	1%	-12%	9%	-13%	-107%*	-2%
COc1ccc(C(=O)Cn2c(C)nc([N+](=O)[O-])c2Br)cc1	-8%	14%[57.1 µM]	12%	3%	i	18µM*
CC1(C)C(=O)C=CC(=O)C(C)(C)C(=O)C=CC(=O)C(C)(C)C2=CC=C(O2)C(C)(C)C(=O)C=CC1=O	-16%	-8%	nt	nt	i	16µM*
Nc1cc(S(=O)(=O)N2CCN(S(=O)(=O)c3ccc4c(c3)OCCO4)CC2)ccn1	5%	nt	nt	nt	nt	nt
COc1ccc(C2CC(c3ccccc3)Oc3c(C)ccc(C(C)C)c32)cc1 (stereo not given)	-2%	2%	nt	-1%	nt	22%
SMILES	Pin1 inh	TrxR1 substrate	A-T KAP1 phos	N370S GC	pAkt inh	TrxR1 inh
CCOc1ccc(NC(=O)C2CC(=O)N(c3ccccc3F)C2)cc1 (stereo not given)	2%	-5%[57.1 µM]	3%	0%	i	-8%[57.1 µM]
O=C1S/C(=C\C=C\c2ccco2)C(=O)N1c1ccccc1	-3%	0%	3%	-14%	i	50µM*
O=C1C=CC2=C3c4cc(O)c(O)cc4CC3(O)COC2=C1O (stereo not given)	?	3%	nt	-23%	i	16µM*
Cc1ccc(C(c2c(O)nc3n(c2=O)CCS3)c2c(O)nc3n(c2=O)CCS3)cc1	-5%	13%[57.1 µM]	2%	-5%	i	2.8µM*
S=c1nc(-c2ccccc2)[nH]c2ccc(Br)cc12	0%	-7%	32µM*	1%	i	-18%[57.1 µM]
COc1ccc(C(O)c2nc3ccccc3n2C(C)C)cc1 (stereo not given)	-7%	0%	28µM*	12%	i	3%
COCCCNC(=O)c1ccc(-n2c(-c3ccccc3)cc3c2CCCC3)cc1	2%	-4%	nt	nt	nt	13%
CCc1ccc(S(=O)(=O)Nc2ccc(O)c3c(=O)cc(-c4ccccc4Cl)oc23)cc1	?	-3%	0%	?	i	11%
CC(=O)NC1CCN(c2nc(-c3ccc(Br)cc3)cs2)CC1	0%	nt	nt	nt	nt	nt
CC(C)c1nnc(NC(=O)CCS(=O)(=O)c2nc(-c3cccs3)cc(C(F)(F)F)n2)s1	21%	14%	-7%	27%	i	35µM*
BrC(=C\c1ccccc1)/C=N/Nc1ccc2nncn2n1	?	-10%	-6%	-8%	i	18µM*
COc1cc2c(c(OC)c1OC)-c1c(cc(OC)c(OC)c1OC)C[C@H](C)[C@H](C)C2	-2%	-9%	?	0%	i	5%
O=[S+]([O-])(c1ccc2ncsc2c1)N1CCN([S+](=O)([O-])c2c(F)cccc2F)CC1	1%	nt	nt	nt	nt	nt
CN(C)c1ncc2ncc(=O)n(C)c2n1	nt	nt	nt	-1%	nt	nt
CC(C)(C)c1ccc(O)c(N=Cc2cccc([N+](=O)[O-])c2)c1	nt	3%	nt	nt	nt	-5%
COc1ccc(/C=N\Nc2ccccc2[N+](=O)[O-])c(C(=O)O)c1OC	3%	-17%	-16%	-25%	i	2%
COc1ccc(CNc2ccnc(-c3ccccc3Cl)n2)c(OC)c1	nt	nt	nt	4.5µM*	nt	nt
C=CCn1c(NS(=O)(=O)c2ccccc2)c(S(=O)(=O)c2ccc(C)cc2)c2nc3ccccc3nc21	-19%	925%	22µM*	4%	i	-102%
O=C(NCc1nc2ccccc2[nH]1)C1=C[C@@H](c2ccc(C(F)(F)F)cc2)C[C@@H](OCCCCO)O1	-10%	-13%	nt	nt	i	0%
CCN(CC)CCN(C(=O)CCS(=O)(=O)c1ccccc1)c1nc2cc(OC)c(OC)cc2s1	-2%	-3%	4%	-2%	i	11µM*
O=C(CCl)N(c1ccccc1)c1c[nH]c2ccccc12	-3%	2%	14%	-14%	i	2.2µM*
CCS(=O)(=O)c1oc(-c2ccc(F)cc2)nc1S(=O)(=O)c1ccc(Br)cc1	?	8%	nt	nt	nt	0.56µM*
COc1ccc(N2C(=O)C(Cl)=C(N(CCO)Cc3ccccc3)C2=O)cc1	-6%	-5%	5%	3%	-112%*	-1%
O=C1CCc2cc(S(=O)(=O)Nc3ccc4ccccc4c3)ccc2N1	0%	nt	nt	nt	nt	nt
C(=N\n1cnnc1)/c1ccc(OCc2cccc3ccccc23)cc1	-7%	1%[57.1 µM]	-2%	-11%	-134%*	-7%[57.1 µM]

From PubChem
